Rows were chosen to be rich in hits. Some 1.9% of all compounds tested hit in one or more screens of this group.
IEC-6 tox – kills IEC-6 intestinal cells in KLF5 counter-screen. IEC-6 cytotoxicity, luminescence viability. inhibition, % at 5 µM. 290,000 tested, 0.78% active. AID 1825; in the data active = inhibition above about 22%;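 also: 0% = plate median of test compound wells and 100% = cytotoxic reference compound wells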
Ba/F3 V617F tox – reduce viability of Ba/F3 cells dependent on JAK2V617F | 220,000 tested, 1.1% active | AID 1446 | inhibition, % at 5.6 µM | Ba/F3 EpoR-JAK2V617F viability, ATP luminescence;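 active = inhibition above the campaign mean plus 3 SD over all tested compounds, cut at about 24% in these data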;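 also: cytokine-independent growth of Ba/F3 cells driven by EpoR plus mutant JAK2; 0% = DMSO-treated cells and 100% = JAK inhibitor I control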
BaF3 tox – reduces parental Ba/F3 cell viability, JAK2V617F counter-screen | AID 1486 | CellTiter-Glo ATP luminescence | 220,000 tested, 1.1% active | inhibition, % at 5.6 µM;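 active = inhibition above a per-campaign cutoff, the mean inhibition of all tested compounds plus 3 SD, cut at about 27% in these data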;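 also: 0% = DMSO wells and 100% = JAK Inhibitor I control wells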
KLF5 inhibitor – suppresses KLF5 promoter-driven expression | DLD-1 KLF5 promoter-luciferase reporter, luminescence | inhibition, % at 5 µM | 290,000 tested, 0.23% active | AID 1700;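 active = inhibition above a per-plate limit of that plate's mean compound inhibition plus 3 SD, cut at about 60% in these data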;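 also: 0% = DMSO wells and 100% = LY294002 at 200 µM; higher means less KLF5 promoter-driven luciferase light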
APP 5UTR inh – APP translation inhibition; SH-SY5Y APP 5'UTR-luciferase reporter, luminescence; 190,000 tested, 0.82% active; inhibition, % at 2 µM;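 active = inhibition above a set limit, derived from the sample mean plus 3 SD, cut at about 45% in these data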
Active calls of the source: *; . = no result given.

SMILES	IEC-6 tox	Ba/F3 V617F tox	BaF3 tox	KLF5 inhibitor	APP 5UTR inh
CCC(=O)NC(c1ccc(OC)cc1)c1cc(Cl)c2cccnc2c1O (stereo not given)	2	-2	-1	-5	64*
COC(=O)c1[nH]c2cccc(OC)c2c1NC(=O)C(C)N1CCC(C)CC1 (stereo not given)	3	-1	3	-6	66*
CN1/C(=C\C=[N+](C)c2ccccc2)C(C)(C)c2ccccc21	5	75*	66*	-21	10
COc1ccc(CCNc2ncnc3c2oc2ccccc23)cc1OC	18	51*	62*	1	12
O=C1NC(=Nc2ccc(O)cc2)S/C1=C\C=C\c1ccco1	-2	75*	61*	24	.
COc1ccc(CCC(C)N2CCOCC2)cc1 (stereo not given)	1	.	.	-28	.
O=C(NNC(=O)C1CCN(c2ncccn2)CC1)c1ccc(Cl)cc1	6	5	90*	3	-23
COc1ccc(C(=O)N2CCn3c2nc2ccccc23)cc1	0	0	5	-73	-17
CC[N+]1=CN(c2ccccc2)C(C)=CC1(C)C	-2	40*	52*	-17	5
COc1ccccc1N1CCN(Cc2ccc(O)c3ncccc23)CC1	1	42*	37*	10	90*
COC(=O)CCn1[nH]c(=O)c2ccccc2c1=O	5	0	5	-2	4
CCOc1ncccc1C(=O)N1CCN(C(=O)c2ccccc2)CC1	-4	-6	0	-28	-5
O=C(CC(Cc1ccccc1)C(=O)O)Nc1cccc(C(F)(F)F)c1 (stereo not given)	-8	.	.	-19	.
Cc1ccc2[nH]c3c(N4CCc5ccccc5C4)ncnc3c2c1	17	44*	49*	0	-10
CCCOc1ccc(/C=N/Nc2cc(N3CCOCC3)ncn2)c(O)c1	-2	.	.	79*	.
Cc1ccc(S(=O)(=O)N2c3ccccc3OCC2c2ccccc2)cc1 (stereo not given)	2	-2	6	-18	-14
COc1nc(OC)nc(Oc2ccc(Cl)cc2[N+](=O)[O-])n1	0	-7	-5	-29	5
C/C(=N\NC(=O)c1c(Br)c(C)nn1C)c1cccc(NC(=O)C2CCC2)c1	4	3	5	-41	-8
CC(C)(C)C1C/C(=C/c2ccccn2)C(=O)/C(=C/c2ccccn2)C1 (stereo not given)	4	0	-5	4	95*
O=C(N/N=C/c1c(O)ccc2ccccc12)c1cccc(C(F)(F)F)c1	10	4	6	18	79*
COc1ccc(N(C(=O)Cc2cccs2)C(C(=O)NC2CCCC2)c2ccncc2)cc1OC (stereo not given)	2	.	.	2	.
COc1ccccc1N(Cc1ccccc1)S(=O)(=O)c1cccc(C(=O)Nc2cccc(C)n2)c1	-6	.	.	-9	.
Cc1ccccc1C1=NC(C(F)(F)F)(C(F)(F)F)c2c(n(C)c(=O)n(C)c2=O)N1	5	3	6	-3	-18
Cc1cc(NC(c2cccnc2)c2ccc3cccnc3c2O)no1 (stereo not given)	18	1	-1	28	54*
CCCCCCCOc1ccc(OC(=O)c2cccnc2)cc1	13	58*	44*	-18	-3
SMILES	IEC-6 tox	Ba/F3 V617F tox	BaF3 tox	KLF5 inhibitor	APP 5UTR inh
Cn1nc(C(C)(C)C)cc1C(=O)NCc1ccc(N2CCCC2=O)cc1	11	58*	93*	10	-16
C[n+]1cc(C(=O)N2CCCCC2)ccc1/C=C/c1c[nH]c2ccccc12	-2	0	3	-12	2
CC(C)(C)c1ccc(C(=O)Nc2ccc(C(=O)N3CCCC3)cc2)cc1	2	.	.	-18	.
S=C(Nc1ccc(Cl)cc1)N1CCN(Cc2ccccc2)CC1	3	28*	49*	-6	2
OC(CNCc1ccccc1)COCc1ccc(Cl)cc1 (stereo not given)	1	0	3	-12	-3
O=C(Nc1nc(-c2ccccn2)cs1)c1cccc(-n2cnnn2)c1	16	53*	63*	9	.
CC(=O)N(Cc1ccc(F)cc1)C1=C(NCc2ccccc2)C(=O)c2ccccc2C1=O	18	12	48*	42	65*
CSc1nc(Cc2ccccc2)cc(=O)[nH]1	2	-3	-3	-5	-5
CC(=O)[C@@]1(O)C(C)CC2C3C=C(C)C4=Cc5c(cnn5-c5ccccc5)C[C@]4(C)C3C(O)C[C@@]21C (stereo not given in full)	27*	9	0	-33	.
CCOC(=O)c1sc(NC(=O)Nc2cccc(Cl)c2)cc1C	0	1	43*	-137	-105
CCOc1cc(/C=N\NC(=O)c2ccc(NC(=O)C(C)(C)C)cc2)ccc1OC(=O)c1ccc(OC)cc1	2	-4	1	-28	94*
CC(C)CN(CC(C)C)C(=S)Nc1ccc(Cl)cc1	-1	33*	43*	10	4
COc1cc(NC(=O)C2CCCN2S(=O)(=O)c2ccc3c(c2)CC(C)N3C(C)=O)cc(OC)c1 (stereo not given)	-2	.	.	-36	.
Cc1ccc([N+](=O)[O-])c(C)[n+]1C	0	8	9	-26	9
CCOC(=O)c1ccc(-c2ccc3c(=O)c4ccccc4n(C)c3c2)cc1F	9	.	.	-19	.
Nc1ncc(-c2nnnn2-c2ccc(Cl)cc2)c(-c2ccc(Cl)cc2)n1	18	28*	32*	28	17
O=C(O)CN1C(=O)c2ccc(Oc3ccc4c(c3)C(=O)N(CC(=O)O)C4=O)cc2C1=O	-3	0	-1	-36	.
CCC(CO)[n+]1c(C)cc(/C=C2\Sc3ccccc3N2Cc2ccccc2)cc1C (stereo not given)	4	68*	61*	-28	-12
CC[n+]1ccc(/C=C2\Sc3ccccc3N2CCCS(=O)(=O)[O-])c2ccccc21	-1	1	2	-21	-11
CCOC(=O)C1=C(c2ccccc2)N=C2SCC(=O)N2C1c1ccc(OC)c(OC)c1 (stereo not given)	3	-4	0	-47	-6
Cc1cc(=O)oc2cc(NC(=O)CCOc3ccccc3)ccc12	9	.	.	-43	.
OC(Cn1ccnc1)c1ccc(Cl)cc1Cl (stereo not given)	2	-1	6	-12	3
CC1CN(C(=O)CCC(=O)NCc2ccc(Cl)cc2)c2ccccc2O1 (stereo not given)	1	.	.	3	.
c1ccc(-c2ccccc2OCCOCCN2CCc3ccccc3C2)cc1	7	-3	47*	3	-12
Cc1ccc(S(=O)(=O)NC(CC(=O)n2nc(C)cc2C)c2ccccc2)cc1 (stereo not given)	4	-3	4	-28	3
COCCNC(=O)C1CCCN(S(=O)(=O)c2ccc3c(c2)CC(C)N3C(=O)C2CC2)C1 (stereo not given)	-4	.	.	-10	.
O=C(N/N=C/c1cccc2ccccc12)c1n[nH]c2c1CCCC2	2	-2	9	-18	74*
Cc1cccc(NC(=O)c2ccccc2O)c1C	4	4	3	-170	-56
CCOc1ccc(-n2c(-c3ccccc3)c[n+]3c2CCCCC3)cc1	22	89*	70*	-7	-12
CN(C)CCCN(Cc1ccccc1)C(=S)Nc1ccc(F)c(Cl)c1	-2	33*	29*	-32	-12

Source: PubChem BioAssay
